Bioassay records: PubChem, National Center for Advancing Translational Sciences (NCATS)
USP2a inh: USP2a (human) protease inhibition. O75604. USP2 core, Ub-CHOP2 coupled fluorogenic reporter, 485/531. Potency, µM (highest dose often 38.3 µM), for inactives: at the highest dose activity change, negative = inhibition, most hits filed as inhibitors. 330,000 tested, 0.01% active. AID 463254;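 further: potency means the concentration at half of the fitted maximal effect; plate controls were DMSO wells for no effect and full inhibition by NEM control for full effect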
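USP2 core (10nM final) preincubated 30min RT with compound in 20mM Tris-HCl pH 8.0, 2mM CaCl2, 2mM beta-mercaptoethanol, 0.05% CHAPS; 25nM Ub-CHOP2 plus 25nM reporter substrate added, fluorescence (Ex485/Em531) read after 60min.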
GALK inhibitor: inhibitors of human galactokinase. 270,000 tested, 0.007% active. Purified GALK, Kinase-Glo residual ATP luminescence. Potency, µM (series often up to 57.5 µM), without a hit: at the highest dose activity change, negative = inhibition, most hits filed as inhibitors. P51570; further: potency means the concentration at half of the fitted maximal effect; on the % scale 0 is the no-effect control and ±100 the full control effect
Target sequence (P51570 whole entry, looked up): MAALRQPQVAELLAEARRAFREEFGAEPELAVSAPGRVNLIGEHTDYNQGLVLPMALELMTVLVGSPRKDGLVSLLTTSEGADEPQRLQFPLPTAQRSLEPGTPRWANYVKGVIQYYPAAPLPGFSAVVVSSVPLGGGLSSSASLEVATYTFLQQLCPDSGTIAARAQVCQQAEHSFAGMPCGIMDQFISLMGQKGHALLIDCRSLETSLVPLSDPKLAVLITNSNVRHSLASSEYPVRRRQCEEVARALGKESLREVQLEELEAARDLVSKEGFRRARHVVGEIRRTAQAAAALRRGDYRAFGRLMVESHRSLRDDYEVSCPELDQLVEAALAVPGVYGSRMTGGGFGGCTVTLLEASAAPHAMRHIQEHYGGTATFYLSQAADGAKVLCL
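Galactose (100 uM) and ATP (35 uM) were turned over by 5 nM GALK for 1 h at RT. Kinase-Glo Plus then converted the remaining ATP into a luminescent signal.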
Eya2 inh: blocks the phosphatase activity of human Eya2 | O00167 | 330,000 tested, 0.006% active | recombinant Eya2, OMFP fluorescence dephosphorylation (OMFP is methylfluorescein phosphate) | Potency, µM (top dose mostly 76.9 µM), for the others: at the top dose activity, negative = inhibition, actives largely listed as inhibitors; further: potency means the concentration at half of the fitted maximal effect; on the % scale 0 is the no-effect control and ±100 the full control effect
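Eya2 protein (added as 0.2 uM solution) was preincubated with compound for 10 min at ambient temperature in 50 mM HEPES pH 7.5, 50 mM NaCl, 5 uM MgCl2, 0.05% BSA, 1 mM DTT. OMFP (added at 50 uM) then reacted 10 min; fluorescence read at 485/525 nm.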
D1 antagonist: antagonists of human D1 dopamine receptor; P21728; HEK293 TREx D1 cells, calcium flux, dopamine EC80; hits give low values; activity change, negative = inhibition, % at 10 µM; 360,000 tested, 3.2% active; in the data active means activity change below about -30%; further: on the % scale 0 is the no-effect control and ±100 the full control effect
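Inducible Hek293 Trex D1 cells (tetracycline, overnight, 30 C). Calcium dye 30–90 min RT. Antagonist mode: EC80 dopamine added after 180 s compound read.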
D1 PAM: potentiators of human D1 dopamine receptor; P21728; HEK293 TREx D1 cells, calcium flux, dopamine EC20 potentiation; potentiation, % at 10 µM; 360,000 tested, 0.036% active; AID 504651; in the data active means potentiation above about 30%; further: 0% is about no effect
D1 agonist: human D1 receptor agonism | P21728 | HEK293 T-REx D1 cells, calcium flux, agonist mode | activation, % at 2 µM | 360,000 tested, 1% active; in the data active means activation above about 30%; further: 0% is about no effect
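Tetracycline-induced HEK293 TREx D1 cells, force-coupled to calcium signalling, were dye-loaded with a no-wash calcium kit. Compound was pin-added after a 10 s baseline. Fluorescence was read kinetically at 1 cycle/s for 180 s, with calcium rises flagged as agonism.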
* = called active by the depositor; ? = inconclusive; . = no result shown. In the library only some 3.9% were active in any assay of this set; here they are far more common. Unless noted, the call rests on the fitted dose curve; in most records, active means well fitted inhibition curve with a large enough effect; inconclusive means small, poorly fitted or top-dose-only effect, or effect the other way; inactive means flat fitted curve, though single readings scatter.

SMILES	USP2a inh	GALK inhibitor	Eya2 inh	D1 antagonist	D1 PAM	D1 agonist
Cc1nnc(NC(=O)CSc2nccn2-c2cccc(Cl)c2)s1	.	.	.	21	1	1
CCCN(CCC)CC(O)Cn1cc(/C=C/C(=O)c2ccc(OCC)cc2)c2ccccc21 (configuration not stated)	.	.	.	-32*	0	69*
O=[N+]([O-])c1ccc(N=Cc2sc3ccccc3c2O)cc1	0%	2%	12%	7	-7	32*
Cc1ccc(CSc2nnc(-c3cccs3)n2C)cc1	0%	-1%	-9%	-40*	-6	0
N#CC1=C(N)Oc2c(oc(CO)cc2=O)C1c1ccccc1[N+](=O)[O-] (configuration not stated)	0%	5%	5%	-35*	-7	0
CC(/C=N/NC(=O)c1ccco1)=C\c1ccccc1	0%	7%	-7%	9	1	3
CCn1cnc2c(Nc3ccc(CCC(=O)N=C(N)N)cc3)nc(C#N)nc21	.	.	.	-1	-2	0
O=C(CSc1nccn1Cc1ccc(Cl)cc1)Nc1ccc2c(c1)OCCO2	.	.	.	-31*	1	1
CC(=O)c1cc(C#N)c(N2CCCC2)nc1C	1%	0%	-10%	-36*	3	7
CCN(c1ccccc1)S(=O)(=O)c1ccc(NC(=O)c2cc(=O)c3cc(C)cc(C)c3o2)cc1	.	.	.	-15	0	4
CCN(CC)c1ccc(/C=C/C(=O)c2cccnc2)cc1	0%	2%	7%	-16	-2	4
COc1ccc(CCN2C(=O)c3oc4ccc(F)cc4c(=O)c3C2c2ccc(C(C)(C)C)cc2)cc1 (configuration not stated)	.	.	.	8	-5	0
O=C(CSc1nc2ccccc2o1)Nc1nc(-c2ccccc2)c(-c2ccccc2)s1	8%	0%	-5%	-90*	-9	0
CCCCn1c(O)c(/C=C/C=C/C=Nc2ccccc2)sc1=S	3%	17%	2%	-31*	-4	2
Cc1oc(-c2cccc(Cl)c2)nc1CN1CCC(C(=O)NC2CC2)CC1	-9%	0%	8%	5	-4	3
CCN1/C(=C\C(=S)Nc2ccccc2)Sc2ccccc21	-2%	-1%	7%	-4	-2	7
FC(F)(F)c1cc(CCN2CCNC[C@H]2Cc2cccc3ccccc23)cc(C(F)(F)F)c1	0%	.	-27%	12	8	45*
Clc1cc(Br)ccc1OCCCNCc1ccccc1	0%	1%	-4%	6	-6	55*
Cc1ccc(-c2onc(C)c2C)cc1S(=O)(=O)NC1CCCCC1	.	.	.	-63*	-8	4
COc1cc2c(cc1OC)C(COc1ccccc1OC)N(C(C)=O)CC2 (configuration not stated)	1%	.	-5%	-49*	-5	3
COc1ccc(NC(=O)CSc2oc(-c3cccs3)nc2S(=O)(=O)c2ccc(Br)cc2)c(OC)c1	.	.	.	-1	0	1
Cc1nc(Nc2ccccc2)sc1C(=O)c1ccccc1	-11%	0%	?	-33*	-2	13
COc1ccc(-c2noc(CN(C(=O)c3cc(OC)c(OC)cc3OC)C(C)C)n2)cc1	.	.	.	-4	-3	1
Cc1ccc(Cl)cc1N1CCN(C(=S)NCc2ccco2)CC1	-7%	-3%	-9%	.	-9	1
CCc1ccc(-n2nc(CO)c(C(=O)NC)n2)cc1	.	.	.	-21	1	0
CCCc1ccc(C(=O)NC(=O)c2ccccc2O)cc1	-2%	8%	5%	-64*	-5	21
CCc1ccc2occ(CC(=O)Nc3sc4c(c3C(=O)NCCOC)CCCC4)c2c1	.	.	.	6	0	-2
CC1(C)CC(=O)C2=C(C1)c1c(ccc3ccccc13)NC2c1ccco1 (configuration not stated)	-13%	-3%	-1%	-11	30*	-1
CCOc1ccc(Br)cc1C1C(C(=O)OC)=C(C)NC2=C1C(=O)c1ccccc12 (configuration not stated)	.	.	.	-4	-2	-2
